# According to PubChem BioAssay (EPA / NIEHS):
# Results filed as inconclusive are left out. The source made the active and inactive calls. Rule for the calls, unless noted: active = hit-call score of the fitted dose curve at least 0.9, where 1 is the maximum; inconclusive = response in the unintended direction; inactive = score below 0.9.
# Tests used:
# [1] = CEETOX_H295R_11DCORT_noMTC: CeeTox H295R High-throughput Steroidogenesis Assay for 11-Deoxycortisol (11DCORT), maximum tolerated concentration (MTC) filtered results only (AID 2283911; active = hit-call score of the fitted dose curve at least 0.9, where 1 is the maximum; inactive = score below 0.9); conditions: actives raise or lower the signal
# In short: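 Forskolin-primed (10 uM, 48 h) H295R adrenal cells are dosed for 48 h at 0.1% DMSO; medium 11-deoxycortisol is quantified by LC-MS/MS against a 7-point standard curve, with activity fitted in both directions versus DMSO.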
# [2] = CEETOX_H295R_OHPREG_noMTC: CeeTox H295R High-throughput Steroidogenesis Assay for OH-Pregnenolone (OHPREG), maximum tolerated concentration (MTC) filtered results only (AID 2283912; active = hit-call score of the fitted dose curve at least 0.9, where 1 is the maximum; inactive = score below 0.9); conditions: actives raise or lower the signal
# In short: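 H295R cells prestimulated 48 h with 10 uM forskolin, then exposed 48 h to compound (0.1% DMSO). 17alpha-hydroxypregnenolone in medium measured by MTBE extraction and HPLC-MS/MS; bidirectional fit vs DMSO, concentrations not MTT/MTC-filtered.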
# [3] = CEETOX_H295R_OHPROG_noMTC: CeeTox H295R High-throughput Steroidogenesis Assay for OH-Progesterone (OHPROG), maximum tolerated concentration (MTC) filtered results only (AID 2283914; active = hit-call score of the fitted dose curve at least 0.9, where 1 is the maximum; inactive = score below 0.9); conditions: actives raise or lower the signal
# In short: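 H295R cells prestimulated 48 h with 10 uM forskolin, then exposed 48 h to chemical (0.1% DMSO final). 17alpha-hydroxyprogesterone in medium quantified by HPLC-MS/MS after MTBE extraction; bidirectional fitting versus DMSO, concentrations not MTC-filtered.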
# [4] = system: Sodium/Iodide Symporter (NIS), SLC5A5 (gene 6528); assay: CPHEA_Stoker_NIS_Inhibition_RAIU: CPHEA's Radioactive Iodide Uptake (RAIU) Assay for Sodium/Iodide Symporter (NIS) Inhibition, Stoker and Laws Labs (AID 2283841)
# In short: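 hNIS-HEK293T-EPA cells incubated 2 h at room temperature with compound (0.001–100 uM, 0.5% DMSO) and 329 pM final 125I in HBSS/10 mM HEPES, pH 7.4. Intracellular 125I counted; normalised to DMSO maximal uptake, triplicate, three biological replicates.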
# [5] = CEETOX_H295R_ANDR_noMTC: CeeTox H295R High-throughput Steroidogenesis Assay for Androstenedione (ANDR), maximum tolerated concentration (MTC) filtered results only (AID 2283915; active = hit-call score of the fitted dose curve at least 0.9, where 1 is the maximum; inactive = score below 0.9); conditions: actives raise or lower the signal
# In short: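 H295R cells, passage 10 or below, prestimulated 48 h with 10 uM forskolin, then exposed 48 h to chemical in 0.1% DMSO. Medium androstenedione extracted with MTBE, quantified by HPLC-MS/MS; concentrations not MTC-filtered; bidirectional fit versus DMSO.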
# [6] = CPHEA_Stoker_NIS_Cytotoxicity: Cytotoxicity Assessment for CPHEA's Radioactive Iodide Uptake (RAIU) Assay for Sodium/Iodide Symporter (NIS) Inhibition, Stoker and Laws Labs (AID 2283897);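 note: active means loss of ATP signal versus DMSO meaning cytotoxicity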
# In short: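 hNIS-HEK293T-EPA cells, human NIS expressed in HEK293T, treated 2 h with chemicals (0.001–100 uM, 0.5% final DMSO). ATP content read by CellTiter-Glo luminescence; loss of signal analysed relative to DMSO.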
smiles,measurement,setting,value
CC(C)OC(=O)c1ccccc1C(=O)OC(C)C,outcome,[1],inactive
same,outcome,[2],inactive
same,outcome,[3],inactive
FC(F)(F)C(F)(F)C(F)(F)C(F)(F)CCI,outcome,[4],inactive
O=S(=O)(OCCOC(F)(F)F)C(F)(F)F,outcome,[4],inactive
O=C(O)C(F)(F)C(F)(F)C(F)(F)C(F)(F)C(F)(F)C(F)(F)C(F)(F)C(F)(F)C(F)(F)C(F)(F)C(F)(F)C(F)(F)C(F)(F)F,outcome,[4],inactive
O=C(O)C(F)(F)C(F)(F)C(F)(F)C(F)(F)C(F)(F)C(F)(F)C(F)(F)C(F)(F)Cl,AC50,[4],33.6 µM (active)
CCCCCCCOC(=O)c1ccccc1C(=O)OCCCCCCC,outcome,[1],inactive
same,outcome,[2],inactive
same,outcome,[3],inactive
same,outcome,[5],inactive
CC(Cc1ccc(O)c(O)c1)C(C)Cc1ccc(O)c(O)c1 (stereo unspecified),AC50,[6],84 µM (active)
O=C(O)C(F)(F)C(F)(F)C(F)(F)C(F)(F)C(F)(F)C(F)(F)C(F)(F)C(F)(F)C(F)(F)C(F)F,AC50,[4],21.7 µM (active)
O=C(O)C(F)(F)C(F)(F)C(F)(F)C(F)(F)C(F)(F)C(F)(F)C(F)(F)C(F)(F)C(F)(F)C(F)(F)C(F)(F)C(F)(F)F,outcome,[4],inactive
C=CC(=O)OCC(F)(F)C(F)(F)C(F)(F)C(F)(F)C(F)(F)C(F)(F)C(F)(F)F,outcome,[4],inactive
FC(F)(F)C(F)(F)C(F)(F)C(F)(F)C(F)(F)CCI,AC50,[4],13.3 µM (active)
